Records with an inconclusive call do not appear. A call without a number means that no potency is given here. The source made the active and inactive calls. The call rests on the fitted dose curve; in most records, active means well fitted curve in the direction sought with a large enough effect; inconclusive means small, poorly fitted or top-dose-only effect, or another doubt; inactive means no such curve, though single readings can be large; an effect the other way counts as inactive or inconclusive.
Assays:
[1] = qHTS for Hypoxia signaling pathway (HIF-1) agonists against the NCATS CANVASS Library (AID 1347375)
How it was run: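 HRE-bla ME-180 cells (beta-lactamase reporter under hypoxia responsive element) in 0.5% dialyzed FBS medium, 5 h at 37C, then compound 17 h, 11-point qHTS series. CCF4-AM FRET substrate 2 h RT; 460/530 nm emission read.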

[2] = 10-beta competent E. coli microbial cell viability qHTS against the NCATS CANVASS Library (AID 1347376); further: series mostly up to about 46 µM
How it was run: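 10-beta competent E. coli (0.9 OD culture diluted to 0.2 OD) exposed to compounds in an 11-point qHTS series, incubated overnight at 37C, 5% CO2. Viability read as ATP by BacTiter-Glo luminescence after 20 min at room temperature.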

[3] = DH5-alpha competent E. coli microbial cell viability qHTS against the NCATS CANVASS Library (AID 1347377); conditions: outcome: dose series up to 46.1 µM
How it was run: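 DH5-alpha E. coli suspension (0.9 OD culture diluted to 0.2 OD) exposed to compounds in an 11-point series, overnight at 37C, 5% CO2. Viability read as ATP by BacTiter-Glo luminescence after 20 min at room temperature.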

[4] = qHTS for H2AX Agonists against the NCATS CANVASS Library (AID 1347378);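 further: phospho-H2AX S139 level in CHO-K1 lysates by TR-FRET emission ratio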; further: potency means the concentration at half of the fitted maximal effect
How it was run: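 Following overnight seeding, CHO-K1 cells are incubated with a concentration series of compound for 3 hr at 37C (final DMSO 0.76%). Cells are then lysed, detection antibodies added, and emission ratio 665/620 nm recorded after 24 hr at room temperature.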

[5] = qHTS for Inflammasome Signaling Inhibitors: IL-1-beta AlphaLISA screen against the NCATS CANVASS Library (AID 1347379); conditions: outcome: dose series up to 57.5 µM;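 further: human THP-1 cells primed with LPS then triggered with ATP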
How it was run: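 Human THP-1 cells were pretreated 1 hr at 37 °C with compounds (up to 57.5 uM final), then stimulated with LPS (250 ng/mL final) and ATP (1.25 mM final). Secreted IL-1B was read by AlphaLISA after 16 hr.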

[6] = qHTS for Antimalaria activity screened against the NCATS CANVASS Library (AID 1347380); further: potency means the concentration at half of the fitted maximal effect; nearly all actives have a fitted effect of over 40% in size; conditions: P. falciparum Dd2 growth, SYBR Green fluorescence, 72 h
How it was run: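 P. falciparum Dd2-infected RBCs (2.5% hematocrit final, 0.3% parasitemia) in Albumax II RPMI were exposed to compounds in an 11-point qHTS series for 72 h at 37C under 5% O2/5% CO2, then lysed with SYBR Green.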

[7] = Inflammasome Signaling qHTS Counterscreen: IL-1-beta AlphaLISA counterscreen against the NCATS CANVASS Library (AID 1347381);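 further: cell-free check with purified IL-1β in medium and no THP-1 cells; series mostly up to about 57 µM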
How it was run: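 To flag interference with the AlphaLISA read-out, a known amount of purified IL-1-beta (4 pg) replaced cell supernatant. Detection used anti-IL-1-beta acceptor beads, biotinylated antibody and streptavidin donor beads at room temperature.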

[8] = Cytotoxicity qHTS for assessment of Hepg2 cells membrane integrity screened against the NCATS CANVASS Library (AID 1347387)
Description: Natural products and their derivatives continue to be wellsprings of nascent therapeutic potential. However, many laboratories have limited resources for biological evaluation, leaving their previously isolated or synthesized compounds largely or completely untested. To address this issue, the Canvass library of natural products was assembled (https://tripod.nih.gov/canvass), in collaboration with academic and industry researchers, for quantitative high-throughput screening (qHTS) across a diverse set of cell-based and biochemical assays. The pure (>85% purity by liquid chromatography/mass spectrometry [LC/MS]) Canvass library of 346 natural products were submitted by 45 academic laboratories and companies around the world. […] The library was formatted into 1536-well plates and evaluated in 50 qHTS (in an 11-pnt concentration series) bioassays with broad scope of disease-relevant mechanisms. The resulting data set from 50 different assays was then systematically analyzed to identify overall trends and specific natural products with interesting biological activities. […] The amount of fluorescence is proportional to the number of lysed cells. […]
Membrane Integrity-screen protocol: 1. […] The fluorescence signal was measured using the EnVision plate reader (PerkinElmer) using a 560 nm excitation and 590 nm emission filters.

[9] = target: Nuclear receptor subfamily 1 group I member 3 (Homo sapiens) (UniProt Q14994); test: qHTS for Constitutive Androstane Receptor (CAR) Agonist screened against the NCATS CANVASS Library (AID 1347373);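 further: every well also contained 1.5 µM PK11195 alongside the test compound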
Sequence of Nuclear receptor subfamily 1 group I member 3 (Homo sapiens) (Q14994 whole entry, looked up): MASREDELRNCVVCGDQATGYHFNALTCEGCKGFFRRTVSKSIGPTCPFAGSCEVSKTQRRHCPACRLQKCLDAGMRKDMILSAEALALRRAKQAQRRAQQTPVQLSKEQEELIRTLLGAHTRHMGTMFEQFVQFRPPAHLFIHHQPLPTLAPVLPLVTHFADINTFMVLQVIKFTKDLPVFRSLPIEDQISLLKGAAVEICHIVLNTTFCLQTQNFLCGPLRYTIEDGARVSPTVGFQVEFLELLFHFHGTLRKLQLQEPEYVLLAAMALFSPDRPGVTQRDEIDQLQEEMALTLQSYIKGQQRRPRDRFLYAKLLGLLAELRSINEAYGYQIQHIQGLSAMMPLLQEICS
Description: Natural products and their derivatives continue to be wellsprings of nascent therapeutic potential. However, many laboratories have limited resources for biological evaluation, leaving their previously isolated or synthesized compounds largely or completely untested. To address this issue, the Canvass library of natural products was assembled (https://tripod.nih.gov/canvass), in collaboration with academic and industry researchers, for quantitative high-throughput screening (qHTS) across a diverse set of cell-based and biochemical assays. […] The library was formatted into 1536-well plates and evaluated in 50 qHTS (in an 11-pnt concentration series) bioassays with broad scope of disease-relevant mechanisms. The resulting data set from 50 different assays was then systematically analyzed to identify overall trends and specific natural products with interesting biological activities. […]
Material: A double-stable (hCAR and CYP2B6-2.2kb) transfected cell line, derived from human hepatoma (HepG2) cells, was utilized for the duration of the quantitative high-throughput screens. […] A first readout of fluorescence signal was acquired via the ViewLux (PerkinElmer) plate reader using a FITC dichroic mirror, excitation 405/10 nm filter, and emission 540/25 nm filter; and using 65 light energy, 1 second exposure, and 2x binning settings. […]

[10] = qHTS for Hypoxia signaling pathway (HIF-1) antagonists against the NCATS CANVASS Library (AID 1347374);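 further: HRE-bla ME-180 cells stimulated with cobalt chloride to stabilize HIF-1alpha; series mostly up to about 38 µM; nearly all actives have a fitted effect of over 60% in size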
Description: Natural products and their derivatives continue to be wellsprings of nascent therapeutic potential. However, many laboratories have limited resources for biological evaluation, leaving their previously isolated or synthesized compounds largely or completely untested. To address this issue, the Canvass library of natural products was assembled (https://tripod.nih.gov/canvass), in collaboration with academic and industry researchers, for quantitative high-throughput screening (qHTS) across a diverse set of cell-based and biochemical assays. […] We collected pure natural products to circumvent deconvolution and structure elucidation due to time and resource limitations. The library was formatted into 1536-well plates and evaluated in 50 qHTS (in an 11-pnt concentration series) bioassays with broad scope of disease-relevant mechanisms. The resulting data set from 50 different assays was then systematically analyzed to identify overall trends and specific natural products with interesting biological activities. […] The compounds were also tested for auto fluorescence that may interfere with the biological target readout resulting in potential false positives and/or negatives. […]
HIF-1 antagonist assay protocol: 1. […] The fluorescence intensity was obtained using the EnVision (PerkinElmer, Shelton, CT) plate reader using a 405 nm excitation, and 460 and 530 nm emission filters. […]

SMILES | outcome [1] | outcome [2] | outcome [3] | Potency [4] | outcome [5] | Potency [6] | outcome [7] | outcome [8] | outcome [9] | outcome [10]
O=c1cc(-c2ccccc2)oc2c(O)c(O)ccc12 | inactive | inactive | inactive | 34400 nM (active) | inactive | 6.7 nM (active) | inactive | inactive | – | –
O=C(O)c1cc(O)c(O)c(O)c1 | inactive | inactive | inactive | inactive | inactive | 5.3 nM (active) | inactive | inactive | inactive | inactive
